This is a sample that favours compounds with a hit; in the whole collection about 21% have one here.
Pf growth 96h: P. falciparum growth inhibition at 96 hour, primary screen for plastid delayed-death inhibitors | P. falciparum luciferase reporter growth, 96 h | Potency, µM (doses to about 28.7 µM), without a hit: at the highest dose activity change, negative = inhibition, usual class: inhibitors | 320,000 compounds, 6.9% hits; also: potency is read from the fitted curve at half-maximal effect; % is scaled to controls: 0 for no effect and ±100 for the full control effect
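Compounds incubated with erythrocytes infected by luciferase-expressing P. falciparum (2% hematocrit, 0.05% parasitemia final) for 96 hours, 37 C in 5% CO2. Growth inhibition scored as decreased luciferase luminescence.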
Cycloheximide cs: counter-screen for Shiga toxin inhibitors: cycloheximide protein synthesis inhibition; AID 2314; max response, %; cell reporter, cycloheximide protein synthesis inhibition counterscreen; 300,000 compounds, 12% hits; in the data active = max response mostly above about 13%, no sharp cut-off; inactive = mostly below about 14%; also: read at 38.3 µM for the half of the compounds with a filed dose; 0% is about no effect
Shiga toxin inh: inhibitors of Shiga toxin in Vero cells; 290,000 compounds, 9.2% hits; inhibition, % at 38.7 µM; Vero cells, Shiga toxin protein synthesis inhibition reporter; in the data active = inhibition mostly above about 28%, no sharp cut-off; inactive = mostly below about 43%; also: 0% is about no effect
HCV inh: blocks hepatitis C virus; Huh7.5.1 HCVcc-Cre infection, luciferase reporter, 44 h; Potency, µM (doses to about 41.8 µM), without a hit: at the highest dose activity change, negative = inhibition, most hits filed as inhibitors; 340,000 compounds, 3.4% hits; AID 651820; also: potency is read from the fitted curve at half-maximal effect; % is scaled to controls: 0 for no effect and ±100 for the full control effect
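Luciferase read-out (15 sec integration) after a 15 min room-temperature substrate step quantifies HCVcc-Cre infection. Cells, 1,000 per well, had compound added 4 h post-plating, then virus at ~0.5 moi, and were cultured 44 h.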
HCMV inh: inhibitors of human cytomegalovirus | HFF cells, HCMV-luciferase reporter, 72 h; active compounds read low | activity change, negative = inhibition, % at 57.5 µM | 410,000 compounds, 4.5% hits | AID 1259415; in the data active = activity change below about -60%; inconclusive = no clear call, values can overlap the other calls; inactive = above about -39%; also: % is scaled to controls: 0 for no effect and ±100 for the full control effect
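After 16 h attachment at 37C, HFF cells received test compound and HCMV-luciferase (1 PFU/cell); reporter luminescence read 72 h later, data normalized against buffer-only and known inhibitor Salinomycin.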
Pf growth 48h: P. falciparum growth inhibition at 48 hours (one generation) | AID 504832 | 310,000 compounds, 5.9% hits | Potency, µM (titrated, usually from 28.7 µM), for inactives: at the top dose activity change, negative = inhibition, hits mostly inhibitors | P. falciparum luciferase growth in erythrocytes, 48 h; also: potency is read from the fitted curve at half-maximal effect; % is scaled to controls: 0 for no effect and ±100 for the full control effect
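Firefly luciferase activity from engineered P. falciparum reports growth; inhibitors lower the luminescent signal. Cultures contained 2% hematocrit erythrocytes at 0.1% final parasitemia.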
* = called active by the depositor. Unless noted, calls follow the shape of the dose curve; as a rule, active = well fitted inhibition curve with a large enough effect; inconclusive = small, poorly fitted or top-dose-only effect, or another doubt; inactive = no such curve, though single readings can be large or run the other way.

O=C(N/N=C/c1cccc([N+](=O)[O-])c1)c1cccs1 was read as Pf growth 96h 398%, Cycloheximide cs 26*, Shiga toxin inh 34, HCV inh -7%, HCMV inh 16 and Pf growth 48h 90%.
For OCCOC1CCCc2oc(-c3ccccc3)c(C#CC3(O)CCCCC3)c21 (centres undefined) the results were HCMV inh -20.
Screening CN(CCO)c1c2c(nc3cc(-c4cccc(F)c4)nn13)CCCC2 returned Pf growth 96h inconclusive, Cycloheximide cs 42*, Shiga toxin inh 46, HCV inh -21%, HCMV inh 110 and Pf growth 48h 81%.
`COc1ccc(N2CCN(Cc3cc(=O)oc4cc(C)c(Cl)cc34)CC2)cc1` gave Pf growth 96h 37%, Cycloheximide cs -3, Shiga toxin inh -5, HCV inh 7%, HCMV inh 2 and Pf growth 48h -5%.
Screening CN(C)c1cccc(CNc2nccc3[nH]c(-c4ccc(F)c(F)c4)nc23)c1 returned HCMV inh 0.
Screening COc1ccccc1-c1nn2c(=O)cc(CN3CCN(C(=O)Nc4ccc(C)cc4Cl)CC3)nc2s1 returned HCMV inh 5.
`Nn1c(SCC(=O)Nc2nc3ccccc3s2)nncc1=O` gave Pf growth 96h 55%, Cycloheximide cs 23*, Shiga toxin inh 40, HCV inh -1%, HCMV inh -32 and Pf growth 48h 13%.
For O=S(=O)(c1ccc2c(c1)OCO2)N1CCN(S(=O)(=O)c2c(F)cccc2F)CC1 the results were Cycloheximide cs -5 and Shiga toxin inh -4.
CC(C)(C)C(=O)OC/C(N)=N/OC(=O)c1ccccc1 was read as Pf growth 96h inconclusive, Cycloheximide cs 40*, Shiga toxin inh 31, HCV inh 2%, HCMV inh -23 and Pf growth 48h inconclusive.
CCOc1ccc2nc(Cl)c(C3CC(c4ccc(OC)cc4)=NN3S(C)(=O)=O)cc2c1 (centres undefined) was read as HCMV inh 24.
`CC(=O)c1ccc(OCC(=O)N2CCN(S(=O)(=O)c3ccc(C)cc3C)CC2)cc1` gave Pf growth 96h 9.3µM*, Cycloheximide cs -3, Shiga toxin inh -11, HCV inh inconclusive, HCMV inh -37 and Pf growth 48h inconclusive.
Cc1cc(C)c(Cn2c(C3CC(=O)N(c4ccc(F)cc4)C3)nc3ccccc32)c(C)c1 (centres undefined) was read as HCMV inh 0.
Screening COC(=O)c1ccc(C(=O)N2CCCC(CNC(=O)c3ccc(F)cc3)C2)cc1 (centres undefined) returned Pf growth 96h 9%, Cycloheximide cs 3, Shiga toxin inh -4, HCV inh 13%, HCMV inh -8 and Pf growth 48h 20%.
Screening Cc1cc(N2CCN(C(=O)c3cccs3)CC2)c(F)cc1[N+](=O)[O-] returned Pf growth 96h 18%, Cycloheximide cs -1, Shiga toxin inh 9, HCV inh -18%, HCMV inh -4 and Pf growth 48h -33%.
For CC(NC(=O)C12CC3(C)CC(C)(CC(C)(C3)C1)C2)C(=O)O (centres undefined) the results were Pf growth 96h inconclusive, Cycloheximide cs 3, Shiga toxin inh -7, HCV inh 12%, HCMV inh 0 and Pf growth 48h -2%.
Screening CCOc1cc(-c2nnc(-c3ccco3)o2)cc(OCC)c1OCC returned Cycloheximide cs 22*, Shiga toxin inh active, HCV inh inconclusive, HCMV inh 74 and Pf growth 48h inconclusive.
For CC(=O)c1ccc(NC(=O)c2cc(-c3ccc4c(c3)OCO4)on2)cc1 the results were HCMV inh 23.
CCOc1ccccc1C1C2=C(COC2=O)Nc2cc3c(cc21)OCO3 (centres undefined) was read as Pf growth 96h 10µM*, Cycloheximide cs -2, Shiga toxin inh -14, HCV inh inconclusive, HCMV inh -94* and Pf growth 48h inconclusive.
`Cc1nnsc1C(=O)NC1CCCc2c1cnn2-c1ccc(F)cc1F` (centres undefined) gave Pf growth 96h inconclusive, Cycloheximide cs 11, Shiga toxin inh -21, HCV inh inconclusive, HCMV inh -92* and Pf growth 48h -6%.
Screening COc1cc(OC)cc(C(=O)NNC(=O)c2ccccn2)c1 returned Pf growth 96h inconclusive, Cycloheximide cs 15, Shiga toxin inh -5, HCV inh inconclusive, HCMV inh -98* and Pf growth 48h 9.3µM*.
`CCOc1ccc(OCC)c(NC(=O)CCC(=O)N2CCOc3ccccc32)c1` gave HCMV inh -11.
`CCn1nc(C)c(/C=N/NC(=O)CSc2ccccn2)c1C` gave Pf growth 96h 15%, Cycloheximide cs 32*, Shiga toxin inh 63*, HCV inh 6%, HCMV inh 4 and Pf growth 48h 32%.
`O=C(N/N=C\c1ccccc1F)c1ccc(-c2ccccc2)cc1` gave Pf growth 96h -19%, Cycloheximide cs 36*, Shiga toxin inh 28, HCV inh -8%, HCMV inh -12 and Pf growth 48h -8%.
`COc1ccc(/C=C2\SC(=O)N(CC(=O)NN3CCN(C)CC3)C2=O)cc1OC` gave Pf growth 96h 26%, Cycloheximide cs -2, Shiga toxin inh -5, HCV inh -3%, HCMV inh -20 and Pf growth 48h 63%.
Screening O=C(c1ccc(-c2ccccc2)cc1)N1CCN(c2ncccn2)CC1 returned Pf growth 96h 10µM*, Cycloheximide cs 9, Shiga toxin inh 18, HCV inh 5%, HCMV inh 32 and Pf growth 48h -7%.
CCOc1ccc(NC(=O)COC(=O)CC2CC3CCC2C3)cc1 (centres undefined) was read as HCV inh 20% and HCMV inh 90.
CCN(CC)CCn1c(NS(=O)(=O)c2ccc(Cl)cc2)nc2ccccc21 was read as Pf growth 96h inconclusive, Cycloheximide cs -3, Shiga toxin inh -1, HCV inh -21% and HCMV inh -20.
`CC(C)Oc1ccc(CNC(=O)c2cc(S(=O)(=O)N3CCOCC3)cn2C)cc1` gave Pf growth 96h inconclusive, Cycloheximide cs -3, Shiga toxin inh -4, HCV inh 4%, HCMV inh -11 and Pf growth 48h 11%.

Source: PubChem
